From PubChem
An excerpt weighted towards active compounds, which were near 12% of everything screened.
G9a inh: qHTS Assay for Inhibitors of Histone Lysine Methyltransferase G9a; G9a H3K9 monomethylation, AlphaScreen, 2 h; Potency, µM (series often up to 102 µM), inactives show at the highest dose activity, negative = inhibition, usual class: inhibitors; 350,000 compounds, 8.8% hits; AID 504332, 2011; further: potency means the concentration at half of the fitted maximal effect; on the % scale 0 is the no-effect control and ±100 the full control effect; nearly all actives have a fitted effect of over 75% in size
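Quantitative HTS format: methyltransferase activity on a biotin-tagged H3K9 peptide is measured by AlphaScreen, using a rabbit anti-monomethyl-H3K9 antibody with streptavidin donor and anti-IgG acceptor beads. Final levels are 20 nM enzyme, 500 nM peptide, 20 uM SAM; 2 h RT.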
HP1b chromo inh: HTS for Inhibitors of HP1-beta Chromodomain Interactions with Methylated Histone Tails | 390,000 compounds, 0.56% hits | AlphaScreen HP1-beta / biotin-H3K9me3 peptide binding | Chromobox protein homolog 1 (Homo sapiens), P83916 | AID 540317, 2011 | Potency, µM (top dose mostly 114 µM), without a hit: at the highest dose activity change, negative = inhibition, hits mostly inhibitors; further: potency means the concentration at half of the fitted maximal effect; nearly all actives have a fitted effect of over 70% in size
Target sequence (P83916 whole entry, looked up): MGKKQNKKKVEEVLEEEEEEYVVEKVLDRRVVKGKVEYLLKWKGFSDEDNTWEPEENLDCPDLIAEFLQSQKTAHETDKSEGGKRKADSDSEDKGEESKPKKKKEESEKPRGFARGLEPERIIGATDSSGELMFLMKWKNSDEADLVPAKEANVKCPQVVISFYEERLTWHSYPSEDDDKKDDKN
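Compound inhibition of the preformed complex between 50 nM HP1-beta and 50 nM biotinylated H3K9me3 peptide was read by AlphaScreen. Buffer was PBS pH 7.4 with 0.01% Tween-20. Incubations ran 30 min at room temperature, with 10 ug/mL donor/acceptor beads.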
BAZ2B block: qHTS Assay for Inhibitors of BAZ2B; AlphaScreen BAZ2B-H3K14Ac peptide displacement; Potency, µM (top dose mostly 114 µM), inactives show top-dose activity change, negative = inhibition, most hits filed as inhibitors; 360,000 compounds, 4.4% hits; further: potency means the concentration at half of the fitted maximal effect; on the % scale 0 is the no-effect control and ±100 the full control effect; nearly all actives have a fitted effect of over 60% in size
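In this displacement format the biotinylated H3(5-23) peptide acetylated at Lys14 serves as ligand at 50 nM, with BAZ2B at 50 nM in PBS pH 7.4 containing 0.01% Tween-20. Donor and acceptor beads are 10 ug/mL final.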
L3MBTL1 inh: qHTS Assay for the Inhibitors of L3MBTL1 | Lethal(3)malignant brain tumor-like protein 1 (Homo sapiens), Q9Y468 | Potency, µM (titrated, usually from 57.1 µM), inactives show top-dose activity, negative = inhibition, actives largely listed as inhibitors | AID 485360, 2010 | 230,000 compounds, 0.66% hits | AlphaScreen L3MBTL1–H3K9me1 peptide binding; further: potency means the concentration at half of the fitted maximal effect; on the % scale 0 is the no-effect control and ±100 the full control effect; nearly all actives have a fitted effect of over 60% in size
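AlphaScreen proximity signal between nickel-chelate acceptor and streptavidin donor beads (final 10 ug/mL) reports binding of 50 nM L3MBTL1 to 75 nM biotin-H3 K9me1 peptide; complex incubated with compounds 30 min at room temperature; cefsulodin titration as control.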
JMJD2A Tudor: qHTS Assay for Inhibitors of JMJD2A-Tudor Domain; Lysine-specific demethylase 4A (Homo sapiens), O75164; AlphaScreen JMJD2A-Tudor / H3K4me3 peptide binding; Potency, µM (doses to about 114 µM), without a hit: at the top dose activity change, negative = inhibition, actives largely listed as inhibitors; 390,000 compounds, 4.4% hits; AID 504339, 2011; further: potency means the concentration at half of the fitted maximal effect; on the % scale 0 is the no-effect control and ±100 the full control effect; nearly all actives have a fitted effect of over 50% in size
Sfp PPTase inh: qHTS Assay for Inhibitors of Bacillus subtilis Sfp phosphopantetheinyl transferase (PPTase). 4'-phosphopantetheinyl transferase ffp (Bacillus subtilis), Q9F4F7. Biochemical Sfp PPTase activity, qHTS. Potency, µM, without a hit: largest response in the series, negative = inhibition, usual class: inhibitors. 310,000 compounds, 3.5% hits;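 further: the enzyme is Sfp with the accession as filed and its product quenches rhodamine fluorescence; potency means the concentration at half of the fitted maximal effect; 0% = enzyme reaction without inhibitor and -100% = no enzyme wells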
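With Hepes-Na pH 7.6 buffer containing 10 mM MgCl2, Sfp (15 nM) modified BHQ-2-YbbR (12.5 uM) using rhodamine-CoA (5 uM). Two reads 30 minutes apart at 525/598 nm yielded each well's rate.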
12-hLO cuvette: Cuvette-Based Assay for Inhibitors of 12-hLO (12-human lipoxygenase): 8HQ Series - Round 1 | shares compounds with BAZ2B block | purified 12-hLO, cuvette UV 234 nm product formation | Potency, µM, hits mostly inhibitors | 35 compounds, 60% hits;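 active means compounds that slowed 12-hLO product formation enough to yield a measured IC50 potency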
JMJD2E inh: Inhibitors of Human Jumonji Domain Containing 2E (JMJD2E): 8HQs - Round 1. AID 493212, 2011. JMJD2E demethylase, FDH-coupled NADH fluorescence (FDH is formaldehyde dehydrogenase). 130 compounds, 89% hits. Potency, µM (doses to about 57 µM), without a hit: at the top dose activity, negative = inhibition, hits mostly inhibitors. shares compounds with BAZ2B block
Target sequence (B2RXH2 1-337 limits assumed): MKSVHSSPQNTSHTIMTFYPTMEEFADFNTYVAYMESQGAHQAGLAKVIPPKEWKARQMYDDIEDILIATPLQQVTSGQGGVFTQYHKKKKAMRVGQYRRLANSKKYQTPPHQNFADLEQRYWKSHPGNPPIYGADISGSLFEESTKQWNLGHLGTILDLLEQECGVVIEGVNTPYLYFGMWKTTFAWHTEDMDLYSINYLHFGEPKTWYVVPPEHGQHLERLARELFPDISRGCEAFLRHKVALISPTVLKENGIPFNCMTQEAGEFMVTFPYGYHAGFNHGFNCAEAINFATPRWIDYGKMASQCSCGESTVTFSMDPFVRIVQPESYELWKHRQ
ME-1 growth: qHTS Assay for Compounds Blocking the Interaction Between CBF-beta and RUNX1 for the Treatment of Acute Myeloid Leukemia: ME-1 cellular proliferation. shares compounds with BAZ2B block. ME-1 cell proliferation, ATP luminescence, 48 h. Potency, µM (series often up to 56.1 µM), for the others: at the highest dose activity change, negative = inhibition, actives largely listed as inhibitors. 140 compounds, 20% hits. AID 504370, 2011
* marks the source's active call; other numbers are inactive results; [ ] = another dose, or the depositor's remark. Unless noted, the call rests on the fitted dose curve; in most records, active means well fitted curve in the direction sought with a large enough effect; inconclusive means small, poorly fitted or top-dose-only effect, or another doubt; inactive means no such curve, though single readings can be large; an effect the other way counts as inactive or inconclusive.

`O=C(O[C@@H]1OC2COC(=O)c3cc(O)c(O)c(O)c3-c3c(cc(O)c(O)c3O)C(=O)O[C@@H]([C@H]1O)[C@@H]2O)c1cc(O)c(O)c(O)c1` gave G9a inh 1.6µM*, HP1b chromo inh -74%, BAZ2B block 0.79µM*, L3MBTL1 inh 0.1µM*, Sfp PPTase inh 4.5µM* and ME-1 growth inconclusive.
Screening c1ccc(-c2nc3cc4ccccc4cc3[nH]2)nc1 returned G9a inh 30%, HP1b chromo inh 51%, BAZ2B block 5%, L3MBTL1 inh -10%, JMJD2A Tudor -21% and Sfp PPTase inh -5%.
Cc1cc(C)n2nc(-c3ccc(Cl)cc3)cc2n1 was read as G9a inh 59%, HP1b chromo inh 54%, BAZ2B block 12%, JMJD2A Tudor 4% and Sfp PPTase inh -13%.
COc1cccc2c1NC(C(=O)O)C1CC=CC21 (stereo not given) was read as G9a inh 2.5µM*, HP1b chromo inh 20µM*, BAZ2B block 3.5µM*, L3MBTL1 inh 1.3µM*, JMJD2A Tudor 8.9µM*, Sfp PPTase inh 7.9µM* and ME-1 growth inconclusive.
`CN(C)c1nc(-c2ccccn2)nnc1-c1ccccc1` gave G9a inh 24%, HP1b chromo inh 48%, BAZ2B block 0.79µM*, JMJD2A Tudor 4µM*, Sfp PPTase inh 79µM* and ME-1 growth 16µM*.
CC1(C)N([O-])C2=C(CCCC2)[N+]1=O was read as G9a inh inconclusive, HP1b chromo inh -1%, BAZ2B block inconclusive, L3MBTL1 inh inconclusive, JMJD2A Tudor -20%, Sfp PPTase inh -2% and ME-1 growth -15%[25.6 µM].
`N#CCCN(C(=O)COC(=O)Cc1c[nH]c2ccccc12)c1ccccc1` gave G9a inh 13%[0.501 µM], HP1b chromo inh 21%, BAZ2B block -1%, L3MBTL1 inh -4% and JMJD2A Tudor -12%.
Screening CC(=O)NC(c1ccco1)c1cc(Cl)c2ccc(Cl)nc2c1O (stereo not given) returned G9a inh inconclusive, HP1b chromo inh 23%, BAZ2B block -5%, L3MBTL1 inh 3%, JMJD2A Tudor -26%, 12-hLO cuvette inactive and JMJD2E inh 121%.
CCCOc1ccc(CNC(=O)C2CCN(C(=O)N3CCOc4ccccc43)CC2)cc1 was read as G9a inh 17%, HP1b chromo inh 25%, BAZ2B block 9%, L3MBTL1 inh 0%, JMJD2A Tudor -13% and Sfp PPTase inh 3%.
Screening c1cnc2c(c1)ccc1cccnc12 returned G9a inh 13µM*, HP1b chromo inh 31%, BAZ2B block 1.6µM*, L3MBTL1 inh 3.2µM*, JMJD2A Tudor 7.9µM*, Sfp PPTase inh 2.5µM* and ME-1 growth 8.9µM*.
For Nc1cccc(N)c1 the results were ME-1 growth -2%.
`CC(=O)NC(c1cccs1)c1cc(F)c2cccnc2c1O` (stereo not given) gave G9a inh 2%[12.7 µM], HP1b chromo inh 14%, BAZ2B block 25µM*, L3MBTL1 inh inconclusive, JMJD2A Tudor 79µM*, 12-hLO cuvette 2µM* and JMJD2E inh 29µM*.
For Cc1cccc(N2CCN(Cc3nnc(-c4cccc(Br)c4)o3)CC2)c1C the results were G9a inh 10%[59 µM], HP1b chromo inh 28%, BAZ2B block 11% and JMJD2A Tudor 0%.
`CC(=O)NC(c1ccco1)c1cc(F)c2cccnc2c1O` (stereo not given) gave G9a inh -20%[12.7 µM], HP1b chromo inh 23%, BAZ2B block 20µM*, L3MBTL1 inh 14µM*, JMJD2A Tudor 56µM*, 12-hLO cuvette 5µM* and JMJD2E inh 29µM*.
CCC(=O)NC(c1cccs1)c1cc([N+](=O)[O-])c2cccnc2c1OC (stereo not given) was read as G9a inh inconclusive, BAZ2B block inconclusive, L3MBTL1 inh -19%, 12-hLO cuvette inactive and JMJD2E inh 4.6µM*.
`CC(C)(C)c1ccc(C(=O)NC2CCS(=O)(=O)C2)cc1` (stereo not given) gave G9a inh 25%, HP1b chromo inh 28%, BAZ2B block 6%, JMJD2A Tudor 7% and Sfp PPTase inh 9%.
Screening Oc1cccc(O)c1O returned G9a inh 3.5µM*, Sfp PPTase inh 40µM* and ME-1 growth 1%.
For Cc1cc(C)nc(NS(=O)(=O)c2ccc(NC(=O)Cc3ccccc3)cc2)n1 the results were G9a inh 3%, HP1b chromo inh -7%, BAZ2B block 5%, JMJD2A Tudor -34% and Sfp PPTase inh 0%.
CN=c1scc(-c2ccccc2F)n1/N=C/c1ccc(O)c(O)c1O was read as G9a inh 13µM*, HP1b chromo inh 28µM*, BAZ2B block 7.9µM*, L3MBTL1 inh 3.5µM*, JMJD2A Tudor 32µM*, Sfp PPTase inh 3.2µM* and ME-1 growth 4.5µM*.
